PubChem BioAssay AID1004 (SRMLSC, 2008)
Activity calls are given as the source filed them.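 Rule for the calls: active = viability at 10 µM of 29.74% or lower, 3 SD below the compound median; inactive = the rest.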

Test: viability of HCT116 lacking mutant beta-catenin – cell-based, DP diverse set, validation, pilot screen (AID 1004)
Conditions: HCT116 (mutant beta-catenin deleted) viability, CellTiter-Glo, 60 h; at 10 µM; active compounds read low

With `CC(C)c1cc2c(c(O)c1O)[C@@]1(C(=O)O)CCCC(C)(C)[C@@H]1CC2` as the molecule, how does the viability read?
Its viability is 103% (inactive).

For `O[C@H]1[C@H](O)[C@@H](O)CN2CC[C@H](O)[C@H]12`, which viability is on record?
The viability was 95.4% (inactive).

With `C[C@@H]1O[C@@H](OC2CC(O)C3(CO)C4C(CCC3(O)C2)C2(O)CCC(C3=CC(=O)OC3)C2(C)C[C@H]4O)[C@H](O)[C@H](O)[C@H]1O` (some centres not stated) as the molecule, how does the viability read?
Its viability is 128% (inactive).

Which viability does the source give for `CN1C[C@H](CNC(=O)OCc2ccccc2)C[C@@H]2c3cccc4c3c(cn4C)C[C@H]21` here?
Its viability is 80.4% (inactive).

With `CN(C)[C@@H]1C(=O)C(C(N)=O)=C(O)[C@@]2(O)C(=O)C3=C(O)c4c(O)cccc4[C@@](C)(O)C3CC12` (some centres not stated) as the molecule, how does the viability read?
Its viability is 98.3% (inactive).

With `CC1=C2[C@H]3OC(=O)[C@@H](C)[C@@H]3CC[C@@]2(C)C=CC1=O` as the molecule, how does the viability read?
Its viability is 98% (inactive).

With `O=C1CCC[C@H]2[C@@H]3CCCN4CCC[C@H](CN12)[C@H]34` as the molecule, how does the viability read?
Its viability is 104% (inactive).

With `NCC(CC(=O)O)c1ccc(Cl)cc1` (configuration not stated) as the molecule, how does the viability read?
Its viability is 103% (inactive).

For `N#Cc1nn(-c2c(Cl)cc(C(F)(F)F)cc2Cl)c(N)c1S(=O)C(F)(F)F` (configuration not stated), which viability is on record?
The viability was 92.8% (inactive).

For `CNc1ccc2oc(C[C@@H]3OC4(CC[C@@H]3C)O[C@H](C(C)C(=O)c3ccc[nH]3)[C@H](C)C[C@H]4C)nc2c1C(=O)O` (some centres not stated), which viability is on record?
The viability was 9.98% (active).

Which viability does the source give for `CCN1C[C@@]2(COC)C3[C@@H](OC)[C@H]4C1[C@@]3(C1C[C@]3(O)C(OC)[C@H](O)[C@@]4(OC(C)=O)C1[C@H]3OC(=O)c1ccccc1)[C@H](OC)C[C@H]2O` (some centres not stated) here?
The viability was 99.8% (inactive).

Which viability does the source give for `C[C@@H]1CC[C@H]2[C@@H](C)C(=O)O[C@@H]3OC4(C)CC[C@@H]1[C@]32OO4` here?
Its viability is 100% (inactive).
